HIV Env fusion – blocks HIV Env-driven cell-cell fusion | hit rate 1.1% among 360,000 | HeLa-JRFL Env/CEM21 cell fusion, luciferase | inhibition, % at 12.3 µM | AID 651610;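 active = mean replicate inhibition score of at least 50 and every replicate individually at or above 50; inconclusive = only one of the two criteria met; inactive = mean below 50 and not all replicates reaching 50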
C2C12 statin – suppression of simvastatin myotoxicity; AID 602340; rescue of ATP level, % at 7.49 µM; hit rate 0.78% among 330,000; C2C12 myotubes + simvastatin, ATP luminescence, 48 h; scaled: DMSO 0, geranylgeraniol control 100;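 active = mean ATP rescue above about 67%, or every replicate alone reaching that limit, limit read from the data, passing the limit was not always enough; inconclusive = no clear call, values can overlap the other calls; inactive = mean under the limit and some replicate under it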;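 also: myotubes were challenged with 10 µM simvastatin during compound exposure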
INS-1E GSIS act – primary screen for activators of insulin secretion dependent on glucose, INS-1E cells, GLuc reporter luminescence; INS-1E GLuc reporter insulin secretion, 2-3 h; activation, % at 16.6 µM; hit rate 0.61% among 370,000;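 active = lowest replicate activation of at least 40%, so every replicate reaches that level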
EWS-Fli inh – inhibitors of EWS/Fli oncoprotein transcriptional activity | hit rate 0.67% among 350,000 | inhibition, % at 12.6 µM | A673 NR0B1-luciferase reporter, viability-normalised | AID 651661;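 active = mean inhibition of at least 50% after viability correction, with every replicate also passing that limit; inconclusive = mean reaches 50% but only one of two replicates passes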;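 also: firefly luciferase signal divided by Alamar Blue viability fluorescence both relative to DMSO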
PAX8 reporter – PAX8 transcriptional activity inhibition; RMG-I TPO-luciferase reporter, SteadyGlo, 24 h; inhibition, % at 12.6 µM; hit rate 1.2% among 360,000; AID 652154;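 active = mean replicate inhibition at least 60% with every replicate also reaching 60%; inconclusive = only one of the two criteria is met; inactive = mean below 60% and not all replicates reaching 60%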;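 also: luciferase light reporting Pax8 driven TPO promoter activity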
miR-122 sensor – inhibitors of miR-122 in Huh7 cells; hit rate 0.3% among 340,000; activation (reporter increase), % at 12.5 µM; Huh7 miR-122 Renilla luciferase sensor, 48 h; neutral wells = 0, positive control = 100;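 active = mean replicate activation score at least 90 and every replicate individually at or above 90; inconclusive = only one of the two criteria met; inactive = neither criterion met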;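 also: higher luciferase means less miR-122 activity so hits act as miR-122 inhibitors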
Hits are given with their value; n = inactive; u = inconclusive; x = not tested or not shown; ! = not active in a repeat; [ ] = another dose, or the depositor's remark. Hits are enriched below; roughly 3.1% of the tested compounds scored in any of these assays.

SMILES	HIV Env fusion	C2C12 statin	INS-1E GSIS act	EWS-Fli inh	PAX8 reporter	miR-122 sensor
Cn1ccnc1C(O)c1cccc(OCc2ccccc2)c1 (configuration not stated)	n	n	n	n	n	n
C[C@@H]1CCCCO[C@@H](CN(C)Cc2ccc(C(F)(F)F)cc2)[C@H](C)CN([C@@H](C)CO)C(=O)c2cc(NS(=O)(=O)c3ccccc3)ccc2O1	n	x	n	66	111	n
Cc1ccc(CCc2nnc(SCC(=O)Nc3cccc(Cl)c3)n2-c2ccccc2)o1	x	x	x	n	91.0	x
CC(=O)c1cc2c(cc1C)CCCC2(C)C	n	n	43.2	n	n	n
COc1ccc(S(=O)(=O)N2CCCCN3[C@H](C2)[C@H](c2ccc(C#CC(C)C)cc2)[C@@H]3CO)cc1	x	n	n	n	102	n
C[C@H]1CN([C@@H](C)CO)S(=O)(=O)c2ccc(C#Cc3cccc(F)c3)cc2O[C@H]1CN(C)C(=O)NC1CCCCC1	n	n	n	n	n	n
CC1(C(=O)Nc2ccc3c(c2)OCO3)Cc2c(-c3cccc(C(N)=O)c3)ccnc2O1 (configuration not stated)	n	n	n	59	n	n
COc1ccc(S(=O)(=O)N(C)C[C@H]2OCCCC[C@@H](C)Oc3ccc(NC(=O)Nc4ccccc4)cc3C(=O)N([C@H](C)CO)C[C@@H]2C)cc1	n	x	n	n	n	n
COc1ccc(S(=O)(=O)N[C@@H]2C=C[C@@H](CC(=O)N3CCN(c4ccccc4)CC3)O[C@@H]2CO)cc1	n	n	n	n	n	x
CCN(CCCNC(=O)C1CCC(=O)N1C(C)C)c1cccc(C)c1 (configuration not stated)	n	126	n	x	x	n
O=C(CCNS(=O)(=O)c1cccs1)N1CCN(c2cccc(Cl)c2)CC1	n	n	n	n	n	n
CC(=O)Nc1cccc(C(=O)/C=C/c2ccc(/C=C/C(=O)c3cccc(NC(C)=O)c3)cc2)c1	x	x	n	55	n	x
Clc1ccc2nc(C3CCCCC3)c(CC3CCCCC3)n2c1	n	n	x	n	n	n
Cn1nnc(-c2ccc(OCc3ccccc3F)cc2)n1	n	n	x	x	n	n
NC(=O)C1CCN(Cc2nc3ccccc3c(=O)[nH]2)CC1	n	n	x	x	x	n
Cc1onc(-c2ccccc2)c1C(=O)Nc1ccc2c(c1)OCCO2	x	n	n	n	x	n
COc1cc(/C=C/C(O)=C/C(=O)/C=C/c2ccc(O)cc2)ccc1O	n	n	n	n	63	n
CCN(CC)c1ccc(/C=N/N2CCOCC2)c(O)c1	n	x	n	x	n	n
Cc1ccc(S(=O)(=O)Nc2ccc3c(c2)C(=O)N([C@@H](C)CO)C[C@H](C)[C@H](CN(C)S(=O)(=O)c2ccc(C)cc2)OCCCC[C@H](C)O3)cc1	n	x	n	n	n	n
Cc1csc(CNc2ncnc3ccc(-c4ccc5c(c4)OCO5)cc23)c1	60.7	n	n	n	n	n
CCOC(=O)CN(C(=O)CCC(=O)Nc1cc(C)on1)C(C(=O)NC1CCCC1)c1cccnc1 (configuration not stated)	n	x	x	x	n	n
O=C(Nc1nncs1)C1c2ccccc2Oc2ccccc21	59.3	x	n	x	x	x
CCN(C[C@H]1N[C@@](C)(C(=O)OC)[C@H]2C(=O)N(Cc3ccccc3)C(=O)[C@@H]12)C(=O)Nc1ccccc1	127	n	n	n	n	x
Cc1ccc(C(=O)Nc2ccc3c(c2)OCCO3)c(C)c1	n	n	n	79	68	n
C#CC[N+](C)(C)CCCCCCCCCC	n	x	x	n	n	n
SMILES	HIV Env fusion	C2C12 statin	INS-1E GSIS act	EWS-Fli inh	PAX8 reporter	miR-122 sensor
C[C@@H]1CCCCO[C@@H](CN(C)Cc2ccc(Cl)c(Cl)c2)[C@@H](C)CN([C@H](C)CO)C(=O)c2cc(NC(=O)Nc3ccccc3)ccc2O1	n	n	n	n	n	n
C[C@H](CO)N1C[C@H](C)[C@H](CN(C)C(=O)Nc2ccc3c(c2)OCO3)Oc2ccc(NC(=O)Nc3ccc4c(c3)OCO4)cc2CC1=O	x	x	n	x	x	x
CCC(=O)Nc1ccc2c(c1)C(=O)N(C)C[C@H](OC)[C@@H](C)CN(CCC(F)(F)F)[C@@H](C)CO2	x	x	n	x	n	x
Cc1noc(C)c1S(=O)(=O)Nc1ccc2c(c1)C(=O)N([C@@H](C)CO)C[C@H](C)[C@@H](CN(C)Cc1ccc(C(F)(F)F)cc1)OCCCC[C@H](C)O2	n	n	n	n	71!	n
O=C(N/N=C/c1ccc(O)cc1)c1[nH]c2ccc(Br)cc2c1-c1ccccc1	n	x	n	n	96	x
COCCNC(=O)C[C@@H]1CC[C@@H]2[C@@H](COc3ccc(NC(=O)C4CCOCC4)cc3C(=O)N2C)O1	x	n	n	n	n	n
O=c1c2ccccc2nc(-c2ccco2)n1Cc1ccccc1	n	n	64.1	x	x	x
Cc1ccc(Oc2ncc(-c3ccc(Cl)cc3)cn2)cc1	x	n	46	x	x	n
COc1ccc(C2CNC(=O)C2)cc1OC1CCCC1 (configuration not stated)	n	n	45.4	n	n	n
C[C@H]1CN([C@@H](C)CO)S(=O)(=O)c2ccc(C#CCC3CCCC3)cc2O[C@H]1CN(C)C(=O)CN(C)C	n	n	n	n	64	n
COc1ccc(S(=O)(=O)Nc2ccc3c(c2)C(=O)N([C@H](C)CO)C[C@@H](C)[C@H](CN(C)C(=O)Nc2ccc(C(F)(F)F)cc2)OCCCC[C@H](C)O3)cc1	n	x	n	n	77	n
C[C@H](CO)N1C[C@H](C)[C@@H](CN(C)Cc2ccc(Cl)c(Cl)c2)OCCCC[C@H](C)Oc2ccc(NS(=O)(=O)c3ccccc3)cc2C1=O	n	x	n	n	84	n
C[C@@H]1CN([C@H](C)CO)S(=O)(=O)c2ccc(C#CC3CC3)cc2O[C@H]1CN(C)C(=O)CC1CC1	n	n	n	n	x	n
O=C(C[C@@H]1CC[C@H]2[C@@H](COC[C@@H](O)CN2Cc2ccc(Oc3ccccc3)cc2)O1)Nc1nccs1	n	100	n	n	n	n
CCC(=O)N1C[C@@H](C)[C@@H](OC)CN(C)C(=O)c2cc(NC(=O)Nc3cccc(F)c3)ccc2OC[C@@H]1C	n	n	n	n	n	n
Cc1ccc(S(=O)(=O)N2CC3(O)CN(C(=O)OC(C)C)N(C(=O)OC(C)C)CC3(OC(=O)NC3CC3)C2)cc1 (configuration not stated)	n	x	n	n	n	x
COc1cccc(/C=C/c2n[nH]c(=O)c(C#N)c2C)c1	n	93.7	n	n	n	n
C=CCSc1nc2ccccc2n1C(=O)/C=C/c1ccc(OC)c(OC)c1	x	n	n	u	x	n
CN1CCN(c2ccc(-c3ccc4ccccc4n3)cc2)CC1	n	x	x	93	94	x
O=C(C[C@@H]1C[C@@H]2c3cc(NC(=O)Cc4ccncc4)ccc3O[C@@H]2[C@@H](CO)O1)NCC1CC1	n	n	n	n	n	n
COc1ccc(-c2cn(CC[C@@H]3CC[C@@H](NC(=O)CCN4CCCCC4)[C@H](CO)O3)nn2)cc1	n	n	n	n	n	x

Compound activity as filed in PubChem BioAssay.
